Results: PubChem BioAssay AID2513 (National Center for Advancing Translational Sciences (NCATS), 2010)
Results filed as inconclusive are left out. Activity calls are given as the source filed them. The call rests on the fitted dose curve; in most records, active means well fitted curve in the direction sought with a large enough effect; inconclusive means small, poorly fitted or top-dose-only effect, or another doubt; inactive means no such curve, though single readings can be large or run the other way.

Experiment: Counterscreen Assay for Enhancers of SMN2 Splice Variant Expression: Modulation of SMN1 Expression for Probe SAR
Conditions: HEK293 SMN1-luciferase reporter, luminescence, 30-36 h; series mostly up to 46.1 µM; activity change, negative = inhibition: at the top concentration
Description: NIH Chemical Genomics Center [NCGC] NIH Molecular Libraries Probe Production centers Network [MLPCN] MLPCN Grant: R03 MH084179-01 Assay Submitter (PI): Elliot Androphy NCGC Assay Overview: Spinal muscular atrophy (SMA) is caused by insufficient levels of the survival motor neuron protein SMN. The SMN locus on chromosome 5q13 contains two inverted copies of SMN called SMN1 and SMN2 which are 99% identical at the amino acid level. SMN1 is a fully functional protein and SMN2 skips exon 7 90% of the time. Skipping of exon 7 produces non-functional protein product. 10% of the SMN2 protein includes exon 7 and is fully functional. In the SMA disease state, mutations in the SMN1 locus are the cause of the disease state. Because only 10% of SMN2 is of the fully functional form, it is not sufficient to overcome the deficiency produced by the loss of the SMN1 product. A therapy that either increase the amount of SMN2 product made or to increase the inclusion of exon 7 has been proposed for the treatment of SMA. We have designed an assay to identify small molecules that can increase the amount of functional SMN2 product by appending a luciferase reporter gene after the native SMN2 gene, such that inclusion of exon 7 in the expressed product places the luciferase sequence in frame, thus generating functional luciferase enzyme. As a counterscreen for nonspecific modulators of expression, we have run compounds through a similar assay that measures expression of an SMN1-luciferase chimera.
NCGC Assay Protocol Summary: This screen utilizes a luciferase reporter gene assay, combining the promoter with the major portion of the native SMN1 cDNA (exons 1 -7, intron 8 , exon 8 fused to luciferase) stably expressed in HEK293 cells. Compounds that increase luciferase signal presumably enhance expression of the functional SMN1 splice variant. Passaging media contained DMEM w/ glutamax (+phenol red) 10% FCS, 1x pen/strep, 200 ug/ml hygro, 1x sodium pyruvate. Assay media contained DMEM w/ glutamax (-phenol red) 10% FCS, 1x pen strep, 1x pyruvate Sequence, Parameter, Value, Description (1) Cells, 5 uL, 2000 cells/well, 1536 TC treated White solid bottom plate (2) Time, 10-12 hours, 37C 5% CO2 (3) Compound, 23 nl, MLSMR Library (4) Control Compound, 23 nL, Sodium butyrate st 4.5mM (final) conc (5) Time, 30-36 hours, 37C 5% CO2 (6) Reagent, 3 ul, One Glo (TM) from Promega (7) Time, 5-15 minutes, Room temp (8) Detector, Viewlux: luminescent read, 60 second integration, high speed 2x binning Keywords: Spinal muscular atrophy, SMA, SMN2, high throughput screening, MLSMR, MLPCN, NIH Roadmap, qHTS and NCGC

Row | SMILES | Potency | activity change, negative = inhibition
1 | NC(=O)C1CCN(c2nc(-c3ccc4c(c3)OCCO4)cs2)CC1 | 19.4 µM (active) | 
2 | CN(C)c1ccccc1-c1csc(N2CCC(C(N)=O)CC2)n1 |  | 5.97% (inactive)
3 | NC(=O)C1CCN(c2nc(-c3ccccc3F)cs2)CC1 |  | -41% (inactive)
4 | NC(=O)C1CCN(c2nc(-c3cccnc3)cs2)CC1 |  | -8.52% (inactive)
5 | NC(=O)C1CCN(c2nc(-c3cc4ccccc4o3)cs2)CC1 |  | -20.8% (inactive)
6 | CS(=O)(=O)c1cccc(-c2csc(N3CCC(C(N)=O)CC3)n2)c1 |  | -9.05% (inactive)
7 | CN(C)C(=O)c1cccc(-c2csc(N3CCC(C(N)=O)CC3)n2)c1 |  | 3.37% (inactive)
8 | Cc1noc(C)c1-c1csc(N2CCC(C(N)=O)CC2)n1 |  | 22.9% (inactive)
9 | CC(=O)c1ccc(-c2csc(N3CCC(C(N)=O)CC3)n2)cc1 |  | -12.7% (inactive)
10 | NC(=O)C1CCN(c2nc(-c3ccccc3C(F)(F)F)cs2)CC1 |  | -17.9% (inactive)
11 | NC(=O)C1CCN(c2nc(-c3cccc(N)c3)cs2)CC1 |  | -4.38% (inactive)
12 | Brc1ccc(-c2csc(N3CCCCC3)n2)cc1 |  | -25.7% (inactive)
13 | NC(=O)C1CCN(c2nc(-c3cccc(Cl)c3)cs2)CC1 |  | -3.66% (inactive)
14 | NC(=O)C1CCN(c2nc(-c3ccccc3N)cs2)CC1 |  | -8.38% (inactive)
15 | NC(=O)C1CCN(c2nc(-c3ccccc3Br)cs2)CC1 |  | -7.81% (inactive)
16 | Cn1ccc2cc(-c3csc(N4CCC(C(N)=O)CC4)n3)ccc21 |  | -22.7% (inactive)
17 | NC(=O)C1CCN(c2nc(-c3ccc4ccccc4c3)cs2)CC1 |  | -13.3% (inactive)
18 | CS(=O)(=O)c1ccccc1-c1csc(N2CCC(C(N)=O)CC2)n1 |  | -12.4% (inactive)
19 | NC(=O)C1CCN(c2nc(-c3ccccc3-c3ccccc3)cs2)CC1 |  | -13% (inactive)
20 | NC(=O)C1CCN(c2nc(-c3cccs3)cs2)CC1 |  | -20.2% (inactive)
21 | CC(=O)c1cccc(-c2csc(N3CCC(C(N)=O)CC3)n2)c1 |  | -21.4% (inactive)
22 | NC(=O)C1CCN(c2nc(-c3ccc4occc(=O)c4c3)cs2)CC1 |  | -29.9% (inactive)
23 | COc1ccc(-c2csc(N3CCC(C(N)=O)CC3)n2)cc1 |  | -28.5% (inactive)
